Measurements as given in PubChem BioAssay.

What follows are molecules tested on XIP peptide (Xip251-270) binding (assay: XIP fragment 251-270 binding compounds – biochemical, small-molecule microarray, fluorescence 635/667 nm, 0.1 µg/mL protein, primary screen (AID 1182)). Settings: fluorescent protein binding, 635 nm, higher = more signal, called active from +8 up or from −8 down.

Composite z-score, inactive:
CO[C@@H]1C=CCC(=O)N[C@@H](C)C(=O)OC[C@@H](OC)[C@H](C)C=CCC(=O)OC[C@H]1C 0.551
CC(CCN1CCCc2nc(C)c(C)cc21)=NO[C@H](C)c1cn([C@H](CO)Cc2ccccc2)nn1 -0.0325
COc1ccc(COC(=O)NN=C2C[C@@H](O)[C@@H](O)[C@@H]3[C@@H]4C(=O)N([C@@H](C)c5ccccc5)C(=O)[C@@H]4CC[C@H]23)cc1 -0.153
O=C1C2=CC[C@H]3C(=O)N(C[C@@H]4CCCO4)C(=O)[C@H]3[C@H]2[C@H](O)[C@@H]2O[C@H]12 -0.14
CON(C)C(=O)c1nnc2c(n1)[nH]c1ccccc12 -0.132
C[C@@H](c1ccccc1)N1C(=O)[C@H]2[C@H]3[C@H](O)[C@H](O)CC(=NOC[C@@H](O)COCc4ccco4)[C@H]3CC[C@H]2C1=O 0.15
COC(OC)[C@@H](C)[C@H](OC)[C@@H](C)[C@H](OC)c1ccccc1 -0.17
COC(=O)[C@H](C)NC(=O)CCC1CC(OC(=O)NCCc2ccc(F)cc2)CC2(CCCC(COC(=O)NCCc3ccccc3OC)O2)O1 (stereo partly specified) 0.784
COc1ccc(O[C@H]2C=C[C@@H](c3ccccc3)O[C@@H]2COC(=O)CCC(C)=NOC[C@@H](O)COCc2ccco2)cc1 -0.0073
C[C@]12CCC3c4ccc(OCC5CO5)cc4CCC3C1CC[C@@H]2O (stereo partly specified) 0.504
C[C@@H](c1ccccc1)N1C(=O)[C@H]2[C@H]3[C@H](O)[C@H](O)CC(=NOCc4ccccc4)[C@@H]3CC[C@H]2C1=O 0.641
O=C1[C@H]2[C@H]3[C@H](O)[C@H](O)CC(=NO[C@@H]4O[C@H](CO)[C@@H](O)[C@H](O)[C@H]4O)[C@@H]3CC[C@H]2C(=O)N1c1cccc(Oc2ccccc2)c1 0.311
COc1ccc(O[C@H]2C=C[C@@H](c3ccccc3)O[C@@H]2CON=C2c3cc(OC)ccc3O[C@H](c3cccc(OC)c3)[C@H]2O)cc1 -0.167
C=CC[C@@H]1C=C[C@H](ON=C(C)CCN2CCCCc3nc(C)c(C)cc32)[C@@H](CO)O1 -0.167
COc1ccc(-c2cnnc(CCCn3ccnc3-c3ccccc3)n2)cc1 0.0584
CCOC(=O)[C@H](CC(C)C)NC(=O)CCC1CC(OC(=O)NCc2ccc3c(c2)OCO3)CC2(CCCC(COC(=O)NCCOC)O2)O1 (stereo partly specified) 0.685
CCCCOC(OCCCC)C(O)CSc1ccc2ccccc2c1 (stereo unspecified) 0.115
CC(=O)OC[C@H]1O[C@H](CC=NO[C@H](C)c2cn([C@@H]3COC[C@H]3O)nn2)C=C[C@@H]1OC(C)=O -0.205
CO[C@@H]1COC(=O)[C@@H]2CCCN2C(=O)[C@@H](C)COC(=O)CCC[C@H]1C -0.0308
COc1ccc(COC(=O)NN=C2C[C@@H](O)[C@@H](O)[C@@H]3[C@@H]4C(=O)N(C[C@@H]5CCCO5)C(=O)[C@@H]4CC[C@@H]23)cc1 -0.155
CC(=O)OC[C@H]1O[C@H](CC=NOC(C)CN2CCCCc3nc(C)c(C)cc32)C=C[C@@H]1OC(C)=O (stereo partly specified) 0.231
CCN1C(=O)[C@H]2[C@H]3[C@H](O)[C@H](O)CC(=NOC(C)CN4CCCc5nc(C)c(C)cc54)[C@@H]3CC[C@H]2C1=O (stereo partly specified) 0.302
CC(=O)OC[C@H]1O[C@H](CC=NOC[C@@H](O)COCc2ccco2)C=C[C@@H]1OC(C)=O 0.084
CCN1C(=O)[C@H]2[C@H]3[C@H](O)[C@H](O)CC(=NNC(=O)OCc4ccccc4)[C@H]3CC[C@H]2C1=O -0.249
COC(=O)[C@H](C)NC(=O)CCC1CC(OC(=O)NCc2cccc3ccccc23)CC2(CCCC(COC(=O)NCCOc3ccccc3)O2)O1 (stereo partly specified) 2.12
COc1ccc(OC[C@H]2CN3[C@@H](CC[C@@H](C)[C@@H]3c3ccc(Br)cc3)C(=O)O2)cc1 -0.192
CCOC(=O)[C@H](Cc1ccccc1)NC(=O)CCC1CC(OC(=O)NCc2ccc3c(c2)OCO3)CC2(CCCC(COC(=O)NCCc3ccc(Cl)cc3)O2)O1 (stereo partly specified) 0.0608
O=C1[C@H]2CCn3c(=O)n(Cc4cc5c(cc4Cl)OCO5)c(=O)n3[C@H]2[C@H](O)[C@@H]2O[C@H]12 0.188
COC(=O)CC=C1c2ccccc2[C@H](OC)[C@H]1C -1.14
CC(C)CON=C1C[C@@H](O)[C@@H](O)[C@@H]2[C@@H]3C(=O)N(Cc4ccc5c(c4)OCO5)C(=O)[C@@H]3CC[C@@H]12 -0.263
C=CC[C@@H]1C=C[C@H](ON=CC[C@@H]2C=C[C@H](OC(C)=O)[C@@H](COC(C)=O)O2)[C@@H](CO)O1 0.571
CC(=O)OC[C@H]1O[C@H](CCON=C(C)C)C=C[C@@H]1OC(C)=O -0.843
CO[C@@H]1COC(=O)[C@H](COCc2ccccc2)NC(=O)CC=C[C@@H](C)[C@H](OC)COC(=O)[C@@H](C)NC(=O)CC=C[C@H]1C 0.455
CC(C)[C@@H](OCc1ccccc1)[C@H](C)C=NO[C@H](C)c1cn([C@@H]2COC[C@H]2O)nn1 -0.0971
CCOC(=O)[C@H](Cc1ccccc1)NC(=O)CCC1CC(OC(=O)NCCc2ccc(F)cc2)CC2(CCCC(COC(=O)NCCC(C)C)O2)O1 (stereo partly specified) 0.162
CC(=O)OC[C@H]1O[C@@H](ON=C(C)CCC(=O)OC[C@H]2O[C@H](C#Cc3ccccc3)C=C[C@@H]2Oc2ccc(C)cc2)[C@H](OC(C)=O)[C@@H](OC(C)=O)[C@@H]1OC(C)=O 0.0771
